The target of assay [1] is Acetylcholinesterase (Homo sapiens) (UniProt P22303). Put plainly: Acetylcholinesterase (AChE) small molecule antagonists: fluorescence cell-based qHTS assay (AID 1347398; calls by dose curve; note: nearly all actives have a fitted effect of over 50% in size). As to conditions: Potency: AChE activity. The procedure, abridged:
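Cellular AChE inhibition: SH-SY5Y cells treated with test chemical for 30 min at 37 C, then acetylthiocholine hydrolysis followed over 40 min at room temperature via thiocholine-reactive Thiolite Green fluorescence (490/520 nm).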

Assay [2] has the same target. Put plainly: Acetylcholinesterase (AChE) small molecule antagonists: enzyme-based qHTS assay with human liver microsomes (AID 1347399; calls by dose curve; note: nearly all actives have a fitted effect of over 60% in size). Conditions: Potency: qHTS inhibition. In short, it runs like this:
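Recombinant human AChE (50 mU/mL in the enzyme mix) and human liver microsomes (0.25 mg/mL final) were preincubated with compound and NADPH (0.25 mg/mL final) for 30 min at 37 C. Acetylthiocholine/DTNB was then added; thiocholine was read colorimetrically after 10 min at room temperature.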
For orientation: In qHTS, concentration-response curves come from the screen itself.

Assay [3] has as its target Cytochrome P450 2D6 (Homo sapiens) (UniProt P10635). Put plainly: Cytochrome P450 Family 2 Subfamily D Member 6 (CYP2D6) small molecule antagonists: luciferase reporter qHTS assay (AID 1671196). Note: nearly all actives have a fitted effect of over 50% in size. In short, it runs like this: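 Room-temperature luminescent CYP2D6 activity assay: compound preincubated 10 min with enzyme–substrate mix, NADPH-initiated reaction 1 h, detection reagent 20 min before reading.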
Background: In a reporter assay the amount or activity of a reporter protein is the signal.

The target of assay [4] is Cytochrome P450 2C9 (Homo sapiens) (UniProt P11712). The experiment in a line: Cytochrome P450 Family 2 Subfamily C Member 9 (CYP2C9) small molecule antagonists: luciferase reporter qHTS assay (AID 1671198). Note: nearly all actives have a fitted effect of over 50% in size. In short, it runs like this: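 CYP2C9 activity was measured with a P450-Glo proluciferin substrate. Enzyme–substrate mix was held with compound for 10 min at room temperature, then NADPH regeneration solution was added for 1 h at 37C. Luciferin product was read as luminescence.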

The target in assay [5] is Cytochrome P450 1A2 (Homo sapiens) (UniProt P05177). The experiment in a line: Cytochrome P450 Family 1 Subfamily A Member 2 (CYP1A2) small molecule antagonists: luciferase reporter qHTS assay (AID 1671199). Note: nearly all actives have a fitted effect of over 50% in size. In short, it runs like this: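 Room-temperature CYP1A2 reaction with proluciferin substrate: compounds added from DMSO, 10 min preincubation, NADPH regeneration for 1 h. Luciferin detection reagent then added; luminescence recorded as RLU.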

Assay [6] has as its target Voltage-gated inwardly rectifying potassium channel KCNH2 (Homo sapiens) (UniProt Q12809). Put plainly: Human Ether-a-go-go-Related Gene (hERG) channel small molecule antagonists: fluorescence cell-based qHTS assay (AID 1671200). Note: nearly all actives have a fitted effect of over 50% in size. The procedure, abridged: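 U2OS cells expressing the channel were plated at 1000 cells/well, incubated overnight at 37 C, then loaded with FluxOR II thallium-sensitive dye for 1 h at room temperature in the dark, with a further 10 min at room temperature before stimulation.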
For orientation: Block of hERG is tested as a sign of cardiac risk.

The target in assay [7] is Cytochrome P450 3A4 (Homo sapiens) (UniProt P08684). The experiment in a line: Cytochrome P450 Family 3 Subfamily A Member 4 (CYP3A4) small molecule antagonists: luciferase reporter qHTS assay (AID 1671201). Note: nearly all actives have a fitted effect of over 50% in size. In short, it runs like this: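 P450-Glo CYP3A4 system with proluciferin substrate; compounds preincubated 10 min RT with enzyme-substrate mix, then NADPH regeneration added for 1 h RT. Detection reagent 20 min, luminescence read as relative luminescence units.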

Assay [8] deals with Cytochrome P450 2C19 (Homo sapiens) (UniProt P33261). Put plainly: Cytochrome P450 Family 2 Subfamily C Member 19 (CYP2C19) small molecule antagonists: luciferase reporter qHTS assay (AID 1671197). Note: nearly all actives have a fitted effect of over 65% in size. The procedure, abridged:
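First, compounds are pinned into enzyme-substrate mix and held 10 min at room temperature. Second, NADPH regeneration solution is added and plates incubate 1 h at 37C. Third, detection reagent is added and luminescence read after 20 min.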

Unmarked numbers belong to inactive results. Results filed as inconclusive are left out. The source made the active and inactive calls. Unless noted, calls come from the whole dose curve; as a rule, active = well fitted curve in the direction sought with a large enough effect in the repeat runs; inconclusive = weak or mixed curves; inactive = no such curve, though single readings can be large; an effect the other way counts as inactive or inconclusive.

29 molecules from PubChem BioAssay (Tox21) can be followed below.
Potency is the fitted concentration of half-maximal effect.

Cytochrome P450 3A4 (Homo sapiens), sequence (P08684 whole entry, looked up): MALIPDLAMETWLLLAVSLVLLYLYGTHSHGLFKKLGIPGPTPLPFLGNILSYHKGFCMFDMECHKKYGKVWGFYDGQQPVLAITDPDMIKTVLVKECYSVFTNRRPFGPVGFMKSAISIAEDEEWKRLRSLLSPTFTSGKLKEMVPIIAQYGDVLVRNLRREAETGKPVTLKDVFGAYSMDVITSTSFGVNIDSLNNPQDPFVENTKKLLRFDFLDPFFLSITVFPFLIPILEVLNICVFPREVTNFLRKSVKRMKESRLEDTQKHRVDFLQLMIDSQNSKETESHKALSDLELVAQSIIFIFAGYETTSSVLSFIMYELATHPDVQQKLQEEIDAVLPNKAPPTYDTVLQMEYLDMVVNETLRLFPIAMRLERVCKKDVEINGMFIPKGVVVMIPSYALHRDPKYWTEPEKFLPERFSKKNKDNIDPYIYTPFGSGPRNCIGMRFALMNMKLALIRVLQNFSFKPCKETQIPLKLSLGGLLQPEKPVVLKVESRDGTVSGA
Cytochrome P450 2D6 (Homo sapiens), sequence (P10635 whole entry, looked up): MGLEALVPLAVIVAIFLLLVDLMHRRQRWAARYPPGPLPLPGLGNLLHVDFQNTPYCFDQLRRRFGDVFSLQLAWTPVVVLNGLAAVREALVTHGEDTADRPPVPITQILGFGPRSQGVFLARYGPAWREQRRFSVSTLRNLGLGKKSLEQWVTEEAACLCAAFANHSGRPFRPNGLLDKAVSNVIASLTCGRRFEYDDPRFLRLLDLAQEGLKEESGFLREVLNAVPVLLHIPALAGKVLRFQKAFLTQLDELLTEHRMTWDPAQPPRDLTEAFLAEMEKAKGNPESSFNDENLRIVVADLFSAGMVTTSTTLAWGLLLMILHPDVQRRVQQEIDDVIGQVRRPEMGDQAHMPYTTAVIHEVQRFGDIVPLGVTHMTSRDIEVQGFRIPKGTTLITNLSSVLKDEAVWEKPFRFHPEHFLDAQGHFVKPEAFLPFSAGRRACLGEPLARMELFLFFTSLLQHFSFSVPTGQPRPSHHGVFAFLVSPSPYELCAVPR
Acetylcholinesterase (Homo sapiens), sequence (P22303 whole entry, looked up): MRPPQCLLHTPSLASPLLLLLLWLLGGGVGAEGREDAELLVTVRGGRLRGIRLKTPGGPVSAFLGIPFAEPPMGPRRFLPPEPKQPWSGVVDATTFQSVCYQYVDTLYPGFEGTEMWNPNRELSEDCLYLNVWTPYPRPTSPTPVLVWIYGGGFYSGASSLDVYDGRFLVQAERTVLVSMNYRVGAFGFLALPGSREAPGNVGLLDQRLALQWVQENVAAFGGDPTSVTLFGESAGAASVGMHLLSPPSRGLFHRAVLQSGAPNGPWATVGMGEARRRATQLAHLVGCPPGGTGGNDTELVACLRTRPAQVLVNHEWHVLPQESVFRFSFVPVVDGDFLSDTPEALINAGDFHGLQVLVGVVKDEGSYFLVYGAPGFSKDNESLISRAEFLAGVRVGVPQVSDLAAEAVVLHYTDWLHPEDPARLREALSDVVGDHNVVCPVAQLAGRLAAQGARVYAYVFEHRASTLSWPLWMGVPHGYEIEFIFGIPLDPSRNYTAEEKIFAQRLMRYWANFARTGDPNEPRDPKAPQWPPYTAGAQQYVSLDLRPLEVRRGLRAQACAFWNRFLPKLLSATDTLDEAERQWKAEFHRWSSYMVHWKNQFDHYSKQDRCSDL
Voltage-gated inwardly rectifying potassium channel KCNH2 (Homo sapiens), sequence (Q12809 whole entry, looked up): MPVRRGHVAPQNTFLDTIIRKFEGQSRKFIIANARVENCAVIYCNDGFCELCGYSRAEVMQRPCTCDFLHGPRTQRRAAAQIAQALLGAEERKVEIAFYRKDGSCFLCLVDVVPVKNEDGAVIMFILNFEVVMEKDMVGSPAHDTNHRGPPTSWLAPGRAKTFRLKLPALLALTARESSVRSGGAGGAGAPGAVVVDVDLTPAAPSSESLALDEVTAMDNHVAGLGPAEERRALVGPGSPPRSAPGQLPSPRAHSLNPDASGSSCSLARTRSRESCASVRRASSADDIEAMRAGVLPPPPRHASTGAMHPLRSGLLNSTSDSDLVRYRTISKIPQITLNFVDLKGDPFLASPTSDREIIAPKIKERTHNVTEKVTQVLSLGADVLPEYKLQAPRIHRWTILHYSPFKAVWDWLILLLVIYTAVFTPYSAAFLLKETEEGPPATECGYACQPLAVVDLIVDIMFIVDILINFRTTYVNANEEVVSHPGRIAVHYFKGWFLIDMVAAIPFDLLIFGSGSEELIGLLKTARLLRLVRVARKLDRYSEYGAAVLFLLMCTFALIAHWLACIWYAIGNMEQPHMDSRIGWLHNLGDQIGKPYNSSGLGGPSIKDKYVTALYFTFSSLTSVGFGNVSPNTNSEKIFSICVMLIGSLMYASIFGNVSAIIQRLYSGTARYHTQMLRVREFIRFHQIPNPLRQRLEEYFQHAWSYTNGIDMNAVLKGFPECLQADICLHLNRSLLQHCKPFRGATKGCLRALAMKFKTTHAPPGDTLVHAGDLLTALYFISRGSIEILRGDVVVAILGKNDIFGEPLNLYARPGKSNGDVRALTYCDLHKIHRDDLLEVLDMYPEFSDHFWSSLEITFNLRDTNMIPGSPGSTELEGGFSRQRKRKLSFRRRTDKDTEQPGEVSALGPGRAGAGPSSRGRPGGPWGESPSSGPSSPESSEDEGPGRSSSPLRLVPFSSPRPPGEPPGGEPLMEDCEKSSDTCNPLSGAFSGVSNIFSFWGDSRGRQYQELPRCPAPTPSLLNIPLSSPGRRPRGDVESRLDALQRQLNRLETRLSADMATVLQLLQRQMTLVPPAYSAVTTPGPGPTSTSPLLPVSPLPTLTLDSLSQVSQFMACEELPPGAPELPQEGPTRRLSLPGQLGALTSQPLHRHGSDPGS
Cytochrome P450 2C9 (Homo sapiens), sequence (P11712 whole entry, looked up): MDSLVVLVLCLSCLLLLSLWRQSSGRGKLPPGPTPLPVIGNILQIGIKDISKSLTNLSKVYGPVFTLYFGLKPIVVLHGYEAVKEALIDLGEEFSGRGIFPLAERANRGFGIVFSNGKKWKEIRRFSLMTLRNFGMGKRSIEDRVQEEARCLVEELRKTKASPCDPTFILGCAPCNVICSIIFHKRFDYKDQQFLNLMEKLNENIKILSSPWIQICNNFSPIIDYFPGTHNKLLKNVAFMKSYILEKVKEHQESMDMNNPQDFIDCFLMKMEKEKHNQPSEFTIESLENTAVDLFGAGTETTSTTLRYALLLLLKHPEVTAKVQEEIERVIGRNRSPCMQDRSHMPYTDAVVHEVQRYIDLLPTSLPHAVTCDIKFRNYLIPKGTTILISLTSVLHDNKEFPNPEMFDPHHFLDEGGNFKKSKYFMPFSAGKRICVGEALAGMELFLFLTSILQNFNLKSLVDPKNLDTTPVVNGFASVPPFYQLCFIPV
Cytochrome P450 1A2 (Homo sapiens), sequence (P05177 whole entry, looked up): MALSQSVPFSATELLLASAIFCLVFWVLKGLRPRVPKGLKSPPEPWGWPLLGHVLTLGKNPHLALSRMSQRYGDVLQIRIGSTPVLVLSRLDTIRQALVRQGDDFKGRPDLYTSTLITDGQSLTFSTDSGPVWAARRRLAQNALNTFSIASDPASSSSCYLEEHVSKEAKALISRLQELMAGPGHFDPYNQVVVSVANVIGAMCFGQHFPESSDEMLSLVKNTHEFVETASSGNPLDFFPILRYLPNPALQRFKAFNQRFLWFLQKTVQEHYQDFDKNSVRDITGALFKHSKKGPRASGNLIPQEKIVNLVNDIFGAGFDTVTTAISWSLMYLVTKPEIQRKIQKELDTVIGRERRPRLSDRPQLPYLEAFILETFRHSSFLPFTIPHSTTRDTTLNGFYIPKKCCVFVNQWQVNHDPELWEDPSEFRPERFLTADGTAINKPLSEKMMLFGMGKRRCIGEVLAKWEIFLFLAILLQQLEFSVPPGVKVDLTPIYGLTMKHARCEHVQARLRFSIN
Cytochrome P450 2C19 (Homo sapiens), sequence (P33261 whole entry, looked up): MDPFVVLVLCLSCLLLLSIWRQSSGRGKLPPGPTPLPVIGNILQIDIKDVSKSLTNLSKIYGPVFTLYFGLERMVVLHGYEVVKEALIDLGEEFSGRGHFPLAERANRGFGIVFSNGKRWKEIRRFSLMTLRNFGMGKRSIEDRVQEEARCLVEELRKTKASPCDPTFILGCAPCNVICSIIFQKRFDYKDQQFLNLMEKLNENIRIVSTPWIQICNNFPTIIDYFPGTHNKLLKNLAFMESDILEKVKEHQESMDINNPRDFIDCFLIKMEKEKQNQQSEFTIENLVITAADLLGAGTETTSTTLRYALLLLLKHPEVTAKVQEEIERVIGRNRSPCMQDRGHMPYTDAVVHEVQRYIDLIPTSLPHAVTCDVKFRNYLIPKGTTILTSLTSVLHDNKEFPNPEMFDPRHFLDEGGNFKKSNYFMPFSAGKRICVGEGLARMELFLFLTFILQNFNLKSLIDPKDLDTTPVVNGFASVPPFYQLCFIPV

Turning to `COP(N)(=S)Oc1ccccc1C(=O)OC(C)C` (stereo not given), the Potency result in assay [1] and in assay [6] was “inactive” throughout. Further, the Potency in assay [2] was 2.83 µM (active); in assay [3], 31.7 µM (active); in assay [4], 6.33 µM (active); in assay [5], 2 µM (active); in assay [7] it was 2 µM (active).

On to `O=C(NCO)NCO`, for which the Potency entry in assay [1], in assay [2], in assay [3], in assay [4], in assay [5] and in assay [6] was “inactive” throughout. Besides, the Potency entry in assay [7] is “inactive”.

Take `CC(C)(C)OC(=O)c1ncn2c1[C@@H]1CCCN1C(=O)c1c(Br)cccc1-2`: the Potency result in assay [1], in assay [2], in assay [3], in assay [5] and in assay [6] was “inactive” throughout. Further, the Potency in assay [4] is 7.76 µM (active).

In the case of `N#CC(Cl)(Cl)Cl`, the Potency result in assay [1], in assay [2], in assay [4], in assay [5], in assay [6] and in assay [7] was “inactive” throughout. The Potency in assay [3] was 69.2 µM (active).

For the molecule `O=P(O)(Oc1ccccc1)Oc1ccccc1`, the Potency entry in assay [1], in assay [2], in assay [3], in assay [5], in assay [6] and in assay [7] was “inactive” in each case. Also, in assay [4], the Potency was 39.9 µM (active).

For the molecule `CC(Oc1ccc(Oc2ncc(C(F)(F)F)cc2Cl)cc1)C(=O)O` (stereo not given), the Potency entry in assay [1], in assay [2], in assay [6] and in assay [7] was “inactive” throughout. For the same molecule, the values for the Potency in assay [3], in assay [4] and in assay [5] were 71 µM (active), 35.6 µM (active) and 39.9 µM (active), respectively.

On to `O=[N+]([O-])c1cccc2c([N+](=O)[O-])cccc12`, for which the Potency result in assay [1] and in assay [2] was “inactive” each time. The Potency was 11.3 µM (active) in assay [3]; 40.1 µM (active) in assay [4]; 1.01 µM (active) in assay [5]; 24.7 µM (active) in assay [6]; 31.9 µM (active) in assay [7].

For the molecule `CN1CCN(C(=O)O[C@H]2c3nccnc3C(=O)N2c2ccc(Cl)cn2)CC1`, the Potency entry in assay [1], in assay [2], in assay [3], in assay [4], in assay [6] and in assay [7] was “inactive” each time. Moreover, the Potency in assay [5] is 27.5 µM (active).

For `CC(C)[N+](=O)[O-]`, the Potency result in assay [1], in assay [2], in assay [3], in assay [4], in assay [6] and in assay [7] was “inactive” each time.

As for `Nc1cc(Cl)ccc1O`, the Potency result in assay [1], in assay [2] and in assay [6] was “inactive” each time. Further, the Potency in assay [3] is 34.4 µM (active); in assay [4] it was 30.7 µM (active); in assay [5], 30.7 µM (active); in assay [7] it was 21.7 µM (active).

With `COC(=O)COc1ccc(Cl)cc1Cl`, the Potency entry in assay [1], in assay [2], in assay [3], in assay [4], in assay [6] and in assay [7] was “inactive” in each case. Also, the Potency in assay [5] is 12.6 µM (active).

For `CC1=C(C(=O)Nc2ccccc2)S(=O)(=O)CCO1`, the Potency result in assay [1], in assay [2], in assay [3], in assay [8], in assay [6] and in assay [7] was “inactive” in each case.

Regarding `CCOC(=O)CP(=O)(OCC)OCC`, the Potency result in assay [1], in assay [2], in assay [3], in assay [4], in assay [5] and in assay [6] was “inactive” in each case. The Potency result in assay [7] is “inactive”.

On to `OC(Cn1cncn1)(c1ccc(F)cc1)c1ccccc1F` (stereo not given), for which the Potency entry in assay [1], in assay [2] and in assay [6] was “inactive” each time. Also, the Potency in assay [3] was 35.6 µM (active); in assay [4], 0.796 µM (active); in assay [5] it was 31.7 µM (active); in assay [7], 0.224 µM (active).

As for `Nc1cc2c3c(c1)C(c1ccccc1)=N[C@@H](NC(=O)c1cccnc1)C(=O)N3CC2`, the Potency result in assay [1], in assay [2], in assay [3], in assay [5] and in assay [6] was “inactive” in each case. Also, the values for the Potency in assay [4] and in assay [7] were 7.1 µM (active) and 11.2 µM (active), respectively.

`CCCSP(=O)(OCC)Oc1ccc(Br)cc1Cl` (stereo not given): the Potency is 0.866 µM (active) in assay [1]; 2.74 µM (active) in assay [2]; 15.4 µM (active) in assay [3]; 10.9 µM (active) in assay [4]; 4.34 µM (active) in assay [5]. For the same molecule, in assay [7], the Potency result was “inactive”.

As to `CCNc1nc(NC(C)C)nc(OC)n1`, the Potency entry in assay [1], in assay [2], in assay [3], in assay [4] and in assay [6] was “inactive” throughout. The Potency in assay [5] is 25.2 µM (active).

As for `CC(CC(C#N)(c1ccccc1)c1ccccc1)N(C)C` (stereo not given), the Potency result in assay [1], in assay [2], in assay [4] and in assay [5] was “inactive” in each case. Besides, the Potency in assay [3] was 11.2 µM (active); in assay [6], 27.4 µM (active).

Turning to `ClCCOCOCCCl`, the Potency entry in assay [1], in assay [2], in assay [3], in assay [4], in assay [5] and in assay [6] was “inactive” each time. The Potency entry in assay [7] was “inactive”.

With `O=c1oc2ccccc2c(O)c1C1CCCc2ccccc21` (stereo not given), the Potency result in assay [1], in assay [2], in assay [3], in assay [5] and in assay [6] was “inactive” in each case. In addition, the figures for the Potency in assay [4] and in assay [7] were 3.99 µM (active) and 31.7 µM (active), respectively.

Take `COc1ncc(F)c2nc(S(=O)(=O)Nc3c(F)cccc3F)nn12`: the Potency entry in assay [1], in assay [2], in assay [3], in assay [5], in assay [6] and in assay [7] was “inactive” throughout. For the same molecule, in assay [4], the Potency is 22.6 µM (active).

`COC(=O)c1ccccc1S(=O)(=O)NC(=O)N(C)c1nc(C)nc(OC)n1`: the Potency entry in assay [1], in assay [2], in assay [3], in assay [4], in assay [5] and in assay [6] was “inactive” in each case. Further, in assay [7], the Potency entry was “inactive”.

With `CCOP(=S)(OCC)Oc1cc(-c2ccccc2)on1`, the Potency was 44.8 µM (active) in assay [1]; 3.17 µM (active) in assay [2]; 35.6 µM (active) in assay [3]; 0.502 µM (active) in assay [4]; 3.17 µM (active) in assay [5]; 1.26 µM (active) in assay [7]. For the same molecule, the Potency entry in assay [6] was “inactive”.

Regarding `CCC(=O)c1ccccc1`, the Potency entry in assay [1], in assay [2], in assay [3], in assay [4], in assay [5] and in assay [6] was “inactive” each time. Also, the Potency entry in assay [7] was “inactive”.

Consider `c1coc(-c2nc3ccccc3[nH]2)c1`, for which the Potency result in assay [1], in assay [2], in assay [4], in assay [6] and in assay [7] was “inactive” throughout. For the same molecule, the Potency was 44.8 µM (active) in assay [3] and 7.96 µM (active) in assay [5].

For the molecule `CC1(C)C(=O)NC(=O)NC1=O`, the Potency entry in assay [1], in assay [2], in assay [3], in assay [4], in assay [6] and in assay [7] was “inactive” throughout. Also, the Potency in assay [5] was 35.6 µM (active).

As for `CC(N)=S`, the Potency entry in assay [1], in assay [2], in assay [3], in assay [6] and in assay [7] was “inactive” each time. In assay [8], the Potency is 71 µM (active).

Take `O=C(CCN1CC1)OCC(CO)(COC(=O)CCN1CC1)COC(=O)CCN1CC1`: the Potency entry in assay [1], in assay [2], in assay [3], in assay [4], in assay [6] and in assay [7] was “inactive” each time.

Regarding `CCC1(c2ccccc2)C(=O)N=C(O)NC1=O` (stereo not given), the Potency entry in assay [1], in assay [2], in assay [3], in assay [5], in assay [6] and in assay [7] was “inactive” in each case. For the same molecule, the Potency in assay [4] was 61.6 µM (active).
